Test [1] can be described thus: compounds altering viability of human ES cells (AID 493140).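 Note: cells exposed to compounds for four days before counting.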 The note with it: human embryonic stem cell survival screen; stronger effect = higher value.
Test [2] in a line: P. berghei load reduction in hepatocytes – cell-based, HepG2, luciferase luminescence, HepG2 viability, primary screen (AID 624349; in the data active = parasite load remaining mostly below about 12%, no sharp cut-off; inactive = mostly above about 10%;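 note: 100% = mean of DMSO negative control wells on the same plate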). The following applies: P. berghei liver stage in HepG2, luciferase luminescence, concentration not given here; parasite load remaining: stronger effect = lower value; viability: measured here: HepG2 viability without parasites.
Test [3] is described as follows: liver-stage malaria parasite load reduction – cell-based, known kinase inhibitor set, luminescence, hepatoma host viability (AID 624392).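 Note: infected cells incubated roughly two days before readout.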 The note with it: Plasmodium liver stage in hepatoma cells, luciferase luminescence, concentration not given here; liver cell % of control: measured here: host liver cell viability; parasite % of control: stronger effect = lower value.
In test [4] the test system is Neuropilin-2 / VEGF-C interaction (human). Put plainly: small molecules blocking Neuropilin-2/VEGF-C interaction – biochemical, microplate binding format, z-score (AID 743281). The following applies: microplate NRP2/VEGF-C binding assay; stronger effect = lower value.
Test [5] deals with Hepatitis C virus NS3 helicase. Put plainly: blockers of NS3h binding to ssDNA – biochemical, fluorescence polarization, LOPAC1280 library, primary screen (AID 687035; in the data active = inhibition above about 37%). The note with it: Purified HCV NS3 helicase, Cy5-dT15 ssDNA binding fluorescence polarization; stronger effect = higher value; concentration not given here. On the technique in general: Fluorescence polarisation rises when a labelled molecule tumbles more slowly, as on binding a larger partner.

Test [6] can be described thus: compounds altering Cy5-DNA-NS3h complex signal – biochemical, LOPAC1280, artefact control for HCV NS3 helicase inhibitor project (AID 687037). The following applies: Cy5-DNA-NS3h complex fluorescence interference counterscreen. On the technique in general: The purpose of a counterscreen is to sort out artefacts and off-target activity.

Molecules are shown by their SMILES. Activity calls are given as the source filed them. Unless noted, the rule behind the calls is not given here.

One may read the viability as a read-out of living cells in per cent, often relative to untreated cells. Broadly, the inhibition is the relative decrease from the control value, in per cent.

For `CC(C)C1C(=O)N2CCCC2C2(O)OC(NC(=O)C3CC4c5cccc6[nH]cc(c56)CC4N(C)C3)(C(C)C)C(=O)N12` (configuration not stated), the survival in test [1] was 8 (inactive). Turning to `CC[C@H]1CN2CCc3cc(OC)c(OC)cc3[C@@H]2C[C@@H]1C[C@H]1NCCc2cc(O)c(OC)cc21`, the survival in test [1] was 0.333 (inactive). Also, in test [2], the parasite load remaining is 8.07% (inactive) and the viability was found to be 49.7%.

For `O=c1cccc2n1CC1CNC[C@@H]2C1`, the survival in test [1] is 9 (inactive). In test [2], the parasite load remaining was 70.3% (inactive) and the viability was determined as 77.8%. With `CNS(=O)(=O)c1ccc(-c2ccc(C=C3C(=O)NC(=O)NC3=O)o2)cc1`, in test [3], the liver cell % of control was 99.7% and the parasite % of control is 111% (inactive). Turning to `O=C1NC(=O)C(=Cc2ccc(-c3ccc([N+](=O)[O-])cc3)o2)C(=O)N1`, in test [3], the liver cell % of control amounted to 98% and the parasite % of control is 117% (inactive). `CC1CC[C@]2(NC1)O[C@H]1C[C@H]3[C@@H]4CC[C@H]5C[C@@H](O)CC[C@]5(C)[C@H]4CC[C@]3(C)[C@H]1[C@@H]2C` (some centres not stated): the survival in test [1] is 5.67 (inactive). Also, in test [2], the parasite load remaining was 77.7% (inactive) and the viability stood at 73.9%.

With `C=C[C@@H]1CN2CCC1C[C@@H]2[C@H](O)c1ccnc2ccccc12` (some centres not stated), the survival in test [1] was 3.33 (inactive). Further, in test [2], the parasite load remaining is 71% (inactive) and the viability came to 77.6%. In the case of `CC/C=C\C[C@@H](/C=C/C=C\C/C=C\C/C=C\CCCC(=O)O)OO`, in test [1], the survival is 90.4 (inactive). For `CC[C@@H]1/C=C\C=C\C[C@H](C)[C@@H](O)[C@@H](C)C(=O)[C@H](C)[C@@H](O)[C@H](C)C(=O)[C@H](C)[C@@H](O)[C@H](C)/C=C/C(=O)O[C@H]2[C@@H](C)[C@@H](CC1)O[C@@]1(CC[C@@H](C)[C@@H](C[C@H](C)O)O1)[C@@H]2C`, the outcome in test [4] was inactive.

In the case of `O=C1NC(=O)C(=Cc2ccc(-c3ccc(F)cc3O)o2)C(=O)N1`, in test [3], the liver cell % of control amounted to 100% and the parasite % of control was 87.6% (inactive). For the molecule `O=C1NC(=O)C(=Cc2ccc(-c3ccc(Cl)cc3)o2)C(=O)N1`, in test [3], the liver cell % of control was 87% and the parasite % of control is 167% (inactive). As to `CN[C@@H]1CC2(C)OC([C@@H]1OC)n1c3ccccc3c3c4c(c5c6ccccc6n2c5c31)C(=O)NC4` (some centres not stated), the survival in test [1] is 0.333 (inactive). `NC(N)=NOCC[C@@H](N)C(=O)O`: the survival in test [1] is 14.8 (inactive). Besides, in test [2], the parasite load remaining is 70.5% (inactive) and the viability was determined as 75.6%. Consider `COC1=C[C@H]2C3=C([C@H]2C1=O)[C@@H](NC(C)=O)CCc1cc(OC)c(OC)c(OC)c13`, for which the survival in test [1] was 13.2 (inactive). Moreover, in test [2], the parasite load remaining was 78.4% (inactive) and the viability stood at 74.3%. `O=S(=O)(c1c(O)c(Cl)cc(Cl)c1Cl)c1c(O)c(Cl)cc(Cl)c1Cl`: in test [2], the parasite load remaining is 27.4% (inactive) and the viability was 70.9%.

On to `COc1ccc(C(=O)OC2C[C@H]3CC[C@@H](C2)N3C)cc1OC` (some centres not stated), for which the survival in test [1] is 13.3 (inactive). Further, in test [2], the parasite load remaining was 68.2% (inactive) and the viability was found to be 77.3%. Regarding `CCC(C)C1OC2(C=CC1C)CC1CC(CC=C(C)C(OC3CC(OC)C(OC4CC(OC)C(O)C(C)O4)C(C)O3)C(C)C=CC=C3COC4C(O)C(C)=CC(C(=O)O1)C34O)O2` (configuration not stated), the survival in test [1] was 3.5 (inactive).

On to `NS(=O)(=O)c1ccc(-c2ccc(C=C3C(=O)NC(=O)NC3=O)o2)cc1`, for which, in test [3], the liver cell % of control turned out to be 104% and the parasite % of control was 97.7% (inactive). As to `CN1C2CCC1CC(OC1c3ccccc3CCc3ccccc31)C2` (configuration not stated), the survival in test [1] is 0.75 (inactive). The same measure, in the same setting: to `C[C@H]1O[C@@H](OC2CC[C@]3(C=O)[C@H]4CC[C@]5(C)[C@@H](C6=CC(=O)OC6)CC[C@@]5(O)[C@@H]4CC[C@]3(O)C2)C[C@H](O)[C@@H]1O` (some centres not stated) belongs 1.42 (inactive).

In the case of `CC(C)C(C(=O)OC(C#N)c1cccc(Oc2ccccc2)c1)c1ccc(Cl)cc1` (configuration not stated), in test [1], the survival was 79 (inactive).

`CCC[C@@H]1C[C@@H](C(=O)N[C@H]([C@@H](C)O)[C@H]2O[C@H](SC)[C@H](O)[C@@H](O)C2O)N(C)C1` (some centres not stated): in test [1], the survival is 18.3 (inactive). Turning to `C=CCN1CC[C@]23c4c5ccc(O)c4O[C@@H]2/C(=N\N=C2\CC[C@@]4(O)C6Cc7ccc(O)c8c7[C@@]4(CCN6CC=C)[C@@H]2O8)CC[C@@]3(O)C1C5`, the inhibition in test [5] is -6% (inactive). Besides, in test [6], the fluorescence ratio (interference) is 0.9 (inactive). Turning to `N#CC(C#N)=Cc1cc(O)c(O)c([N+](=O)[O-])c1`, the survival in test [1] is 100 (inactive). On the same count and under the same terms, to `CN1C2CC(=O)CC1C(O)C2` (configuration not stated) belongs 4.08 (inactive); to `CCN(CC)C(=O)N[C@@H]1CC2c3cccc4[nH]cc(c34)CC2N(C)C1` (some centres not stated), 2.5 (inactive).

For the origin of these results see PubChem BioAssay.
